Measurements taken from PubChem BioAssay AID1159580 (chemical genetic matrix, 2015).
The whole screen tested about 5,500 compounds, of which about 2,000 (36%) were called active. Roughly 18% stayed inconclusive and do not appear here. No stated cut-off is given here; in the data, active means normalized growth mostly below about 0.91 (no sharp cut-off); inconclusive means no clear call, values can overlap the other calls; inactive means mostly above about 0.92. This is one part of the list.

Assay: chemical genetic growth profiling, strain panel (AID 1159580);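 further: tested at 20 µM; growth read once vehicle control cultures reached saturation at 30 °C; 1 = growth at the plate median or of vehicle wells; lower values mean less growth of the strain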
Conditions: S. cerevisiae deletion strains, growth OD
[1] = locus YMR307W, strain GAS1, hits give low values

Measured: normalized growth

CNCC(O)c1ccc(O)c(O)c1 (stereo not drawn)
inactive: locus YAL040C, strain CLN3, hits give low values 1.08 | locus YCL061C, strain MRC1 (second series), hits give low values 1 | locus YDR363W, strain ESC2, hits give low values 1.01 | locus YER002W, strain NOP16, hits give low values 1 | locus YGR078C, strain PAC10, hits give low values 1.02 | locus YGR229C, strain SMI1, hits give low values 0.982 | locus YJR075W, strain HOC1, hits give low values 1 | locus YMR263W, strain SAP30, hits give low values 1.01 | [1] 1 | locus YNL175C, strain NOP13, hits give low values 0.994 | locus YNL197C, strain WHI3, hits give low values 0.998 | locus YNL224C, strain SQS1, hits give low values 1.02 | locus YOR083W, strain WHI5 (second series), hits give low values 1.02

CCOC(=O)C(=O)C1(C(=O)OCC)Oc2cc(OC)cc(OC)c2C(=O)C1c1ccccc1 (stereo not drawn)
inactive: locus YAL021C, strain ccr4, hits give low values 0.981 | locus YAL026C, strain drs2, hits give low values 0.96 | locus YAL030W, strain snc1, hits give low values 0.96 | locus YBL061C, strain skt5, hits give low values 0.951 | locus YBR009C, strain hhf1, hits give low values 0.908 | locus YBR023C, strain chs3, hits give low values 0.954 | locus YBR171W, strain sec66, hits give low values 0.939 | locus YBR229C, strain ROT2, hits give low values 0.986 | locus YBR231C, strain swc5, hits give low values 0.961 | locus YBR279W, strain paf1, hits give low values 0.965 | locus YCL011C, strain gbp2, hits give low values 0.925 | locus YCL016C, strain dcc1, hits give low values 0.972 | locus YCL029C, strain bik1, hits give low values 0.989 | locus YCL061C, strain MRC1, hits give low values 0.938 | locus YCL069W, strain vba3, hits give low values 0.96 | locus YCR088W, strain abp1, hits give low values 0.967 | locus YDL005C, strain med2, hits give low values 0.961 | locus YDL035C, strain GPR1, hits give low values 0.967 | locus YDL040C, strain nat1, hits give low values 0.961 | locus YDL074C, strain BRE1, hits give low values 0.913 | locus YDL101C, strain DUN1, hits give low values 0.959 | locus YDL185W, strain tfp1, hits give low values 0.969 | locus YDL192W, strain arf1, hits give low values 0.945 | locus YDR001C, strain nth1, hits give low values 0.947 | locus YDR069C, strain doa4, hits give low values 0.967 | locus YDR101C, strain arx1, hits give low values 0.955 | locus YDR137W, strain rgp1, hits give low values 0.904 | locus YDR159W, strain sac3, hits give low values 0.928 | locus YDR162C, strain NBP2, hits give low values 0.987 | locus YDR195W, strain ref2 1.01 | locus YDR297W, strain sur2, hits give low values 0.949 | locus YDR318W, strain mcm21, hits give low values 0.936 | locus YDR334W, strain swr1, hits give low values 0.965 | locus YDR335W, strain msn5, hits give low values 0.971 | locus YDR388W, hits give low values 0.968 | locus YDR392W, strain spt3, hits give low values 0.767 | locus YDR502C, strain sam2, hits give low values 0.928 | locus YEL003W, strain gim4, hits give low values 0.948 | locus YEL037C, strain rad23, hits give low values 0.964 | locus YEL061C, strain CIN8 (second series), hits give low values 0.929 | locus YEL061C, strain CIN8, hits give low values 0.99 | locus YER015W, strain faa2, hits give low values 0.952 | locus YER016W, strain bim1, hits give low values 0.976 | locus YER110C, hits give low values 0.953 | locus YER111C, strain swi4, hits give low values 0.946 | locus YER155C, strain BEM2 (second series), hits give low values 0.875 | locus YER155C, strain BEM2, hits give low values 0.966 | locus YER167W, strain BCK2, hits give low values 0.97 | locus YFR010W, strain ubp6, hits give low values 0.956 | locus YGL078C, strain dbp3, hits give low values 0.938 | locus YGL086W, strain mad1, hits give low values 0.942 | locus YGL173C, strain kem1, hits give low values 0.947 | locus YGL227W, strain vid30, hits give low values 0.926 | locus YGL240W, strain doc1, hits give low values 0.911 | locus YGL248W, strain PDE1, hits give low values 0.945 | locus YGL253W, strain hxk2, hits give low values 0.972 | locus YGR135W, strain pre9, hits give low values 0.915 | locus YGR252W, strain gcn5, hits give low values 0.791 | locus YHR013C, strain ard1, hits give low values 0.95 | locus YHR027C, strain rpn1, hits give low values 0.987 | locus YHR030C, strain SLT2, hits give low values 0.993 | locus YHR079C, strain IRE1 (second series), hits give low values 0.961 | locus YHR094C, strain hxt1, hits give low values 0.951 | locus YHR129C, strain ARP1, hits give low values 0.966 | locus YHR142W, strain chs7, hits give low values 0.95 | locus YHR200W, strain rpn10, hits give low values 0.942 | locus YIL066C, strain RNR3, hits give low values 0.983 | locus YIL073C, strain SPO22, hits give low values 0.929 | locus YIL125W, strain kgd1, hits give low values 0.971 | locus YIR030C, strain dcg1, hits give low values 0.962 | locus YJL092W, strain hpr5, hits give low values 0.941 | locus YJL095W, strain BCK1 (second series), hits give low values 0.973 | locus YJL095W, strain BCK1, hits give low values 0.907 | locus YJL115W, strain asf1, hits give low values 0.979 | locus YJL134W, strain LCB3, hits give low values 0.989 | locus YJL154C, strain vps35, hits give low values 0.968 | locus YJL164C, strain tpk1, hits give low values 0.95 | locus YJL166W, strain qcr8, hits give low values 0.926 | locus YJL168C, strain set2, hits give low values 0.966 | locus YJL187C, strain SWE1 (second series), hits give low values 0.948 | locus YJL187C, strain SWE1, hits give low values 0.953 | locus YJR043C, strain POL32, hits give low values 0.998 | locus YKL009W, strain mrt4, hits give low values 0.899 | locus YKL068W, hits give low values 0.955 | locus YKL085W, strain MDH1 (second series), hits give low values 0.959 | locus YKL085W, strain MDH1, hits give low values 0.959 | locus YKL160W, strain elf1, hits give low values 0.966 | locus YKL190W, strain CNB1, hits give low values 0.989 | locus YKR001C, strain vps1, hits give low values 0.958 | locus YKR026C, strain gcn3, hits give low values 0.932 | locus YLL001W, strain dnm1, hits give low values 0.964 | locus YLL026W, hits give low values 0.969 | locus YLL041C, strain sdh2, hits give low values 0.966 | locus YLR027C, strain aat2, hits give low values 0.95 | locus YLR039C, strain RIC1, hits give low values 0.983 | locus YLR058C, strain SHM2, hits give low values 0.959 | locus YLR102C, strain apc9, hits give low values 0.962 | locus YLR221C, strain rsa3, hits give low values 0.91 | locus YLR258W, strain gsy2, hits give low values 0.959 | locus YLR262C, strain YPT6 (second series), hits give low values 0.906 | locus YLR262C, strain YPT6, hits give low values 0.978 | locus YLR268W, strain sec22, hits give low values 0.955 | locus YLR320W, strain mms22, hits give low values 0.889 | locus YLR342W, strain FKS1, hits give low values 0.919 | locus YLR357W, strain rsc2, hits give low values 0.916 | locus YLR370C, strain arc18, hits give low values 0.938 | locus YLR371W, strain rom2, hits give low values 0.962 | locus YLR384C, strain iki3, hits give low values 0.95 | locus YML016C, strain PPZ1, hits give low values 0.989 | locus YML032C, strain rad52, hits give low values 0.961 | locus YML120C, strain ndi1, hits give low values 0.919 | locus YML124C, strain tub3, hits give low values 0.94 | locus YMR058W, strain fet3, hits give low values 0.946 | locus YMR078C, strain ctf18, hits give low values 0.94 | locus YMR125W, strain sto1, hits give low values 0.979 | locus YMR129W, hits give low values 0.936 | locus YMR205C, strain PFK2, hits give low values 0.877 | locus YMR223W, strain ubp8, hits give low values 0.949 | locus YMR231W, strain pep5, hits give low values 0.988 | [1] 0.949 | locus YNL067W, strain RPL9B, hits give low values 0.965 | locus YNL153C, strain GIM3, hits give low values 0.986 | locus YNL209W, strain ssb2, hits give low values 0.972 | locus YNL233W, strain BNI4, hits give low values 0.917 | locus YNL248C, strain rpa49, hits give low values 0.986 | locus YNL250W, strain rad50, hits give low values 0.96 | locus YNL271C, strain bni1, hits give low values 0.976 | locus YNL298W, strain CLA4, hits give low values 0.965 | locus YNL322C, strain KRE1 (second series), hits give low values 0.948 | locus YNL322C, strain KRE1, hits give low values 0.983 | locus YNR049C, strain mso1, hits give low values 0.966 | locus YNR052C, strain pop2, hits give low values 0.985 | locus YOL012C, strain htz1 1.05 | locus YOL147C, strain pex11, hits give low values 0.94 | locus YOR001W, strain rrp6, hits give low values 0.987 | locus YOR061W, strain CKA2, hits give low values 1 | locus YOR069W, strain VPS5, hits give low values 0.979 | locus YOR070C, strain gyp1, hits give low values 0.968 | locus YOR080W, strain dia2, hits give low values 0.965 | locus YOR083W, strain WHI5, hits give low values 0.956 | locus YOR106W, strain vam3, hits give low values 0.974 | locus YOR136W, strain idh2, hits give low values 0.962 | locus YOR144C, strain elg1, hits give low values 0.959 | locus YOR184W, strain ser1, hits give low values 0.876 | locus YOR265W, strain rbl2, hits give low values 0.964 | locus YOR270C, strain vph1, hits give low values 0.878 | locus YOR316C, strain cot1, hits give low values 0.963 | locus YPL051W, strain arl3, hits give low values 0.984 | locus YPL078C, strain atp4, hits give low values 0.964 | locus YPL106C, strain sse1, hits give low values 0.943 | locus YPL240C, strain hsp82, hits give low values 0.968 | locus YPR119W, strain clb2, hits give low values 0.946 | locus YPR141C, strain kar3, hits give low values 0.951 | locus YPR163C, strain tif3, hits give low values 0.97 | locus YPR167C, strain met16, hits give low values 0.929 | strain wtn01, hits give low values 0.945
active: locus YBR021W, strain FUR4, hits give low values 0.818 | locus YGL167C, strain pmr1, hits give low values 0.911 | locus YJL129C, strain trk1, hits give low values 0.862 | locus YKR091W, strain srl3, hits give low values 0.929 | locus YLR330W, strain CHS5, hits give low values 0.906 | locus YLR418C, strain cdc73, hits give low values 0.804 | locus YNL071W, strain lat1, hits give low values 0.915 | locus YNL307C, strain MCK1, hits give low values 0.888 | locus YOR290C, strain snf2, hits give low values 0.863
